The values below come from PubChem BioAssay (NCI).

Molecules are shown by their SMILES. About 83,000 compounds went through this panel and 20% of them were active in at least one assay; those are over-represented in the sample as a whole.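 Percent growth is the endpoint: 0 to 100 indicates growth inhibition (40 means 60% inhibition), 0 means no net growth, and negative values indicate cell death.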 Calls of active or inactive are those of the source. Rule for the calls: active = growth percent below 10; inactive = the rest.

The assay relates to MCF7 breast. The assay can be described thus: NCI-60 one-dose screen, 48 h (100 = growth as untreated, 0 = no growth, -100 = all killed). To be noted: 10 µM unless noted.
As to `C#C[C@]1(O)CC[C@H]2[C@@H]3CC=C4c5sc(-c6cccc(F)c6)nc5CC[C@]4(C)[C@H]3CC[C@@]21C`, the growth was 66.7% (inactive).
Take `COc1ccc(NS(=O)(=O)c2ccc(-c3cnc(C4CC4)o3)cc2)cc1Cl`: the growth was 17.4% (inactive).
As for `Cc1cc(=O)n2nc(-c3c[nH]c4ccccc34)sc2n1`, the figure is 73.2% (inactive).
Turning to `CCN1C(=O)N(CC)C2SC(N/N=C/c3ccccc3)=NC21` (stereo not given), the growth is 18.6% (inactive).
Turning to `CC1=C2C(=C[C@@](C)(COS(N)(=O)=O)[C@@H]2O)C(=O)[C@](C)(O)C12CC2`, the growth is 61.7% (inactive).
Regarding `CCNCc1c(-c2cccc(OC(F)(F)F)c2)[nH]c2ccc(N3CCCC3)cc2c1=O`, the growth was 11.4% (inactive).
Consider `CN(C)c1ncc(/C=C2\SC(=S)N(Cc3ccccc3Cl)C2=O)s1`, for which the growth was 92.1% (inactive).
In the case of `O=C(CN1C(=O)S/C(=C\c2ccccc2)C1=O)Nc1ccc(C(=O)/C=C/c2cc3ccccc3nc2Cl)cc1`, the growth was 26.6% (inactive).
As for `O=S(=O)(Nc1ccc(C2CC2)cc1)c1ccc(-c2cnc(C3CC3)o2)cc1`, the figure is 33.3% (inactive); as for `Oc1ccc(-c2nnc(SCc3ccc(O)c4ncccc34)o2)cc1`, 2.57% (active); as for `C#C[C@]1(O)CC[C@H]2[C@@H]3CC=C4c5sc(-c6ccc(OC)cc6)nc5CC[C@]4(C)[C@H]3CC[C@@]21C`, 27.6% (inactive).
Consider `CCCC(=O)NC(c1cccnc1)c1cc(C(C)=O)c2cccnc2c1O` (stereo not given), for which the growth was 18.8% (inactive).
`CC(=O)Nc1ccc(NC(=O)Nc2cccc(-c3nc(-c4ccc(NC(=O)c5cccs5)cc4Cl)no3)c2)cc1C(F)(F)F`: the growth is -58.1% (active).
Turning to `O=C(CN1CCN(c2cc(=O)n(-c3ccccc3)c3ccccc23)CC1)Nc1ccc([N+](=O)[O-])cc1`, the growth is 88.2% (inactive).
For the compound `O=S(=O)(Nc1cc(Cl)cc(Cl)c1)c1ccc(-c2cnc(C3CC3)o2)cc1`, the growth is 20.9% (inactive).
In the case of `CCOC(=O)c1c(NCC(=O)Nc2cccc([N+](=O)[O-])c2)sc2c1CCCC2`, the growth is -12.8% (active).
For the compound `COc1ccc(Oc2ccc(C3CC(c4cc(OC)c(OC)c(OC)c4)=NN3C(C)=O)cc2)cc1` (stereo not given), the growth is 10.1% (inactive).
In the case of `O=S(=O)(Nc1ccc2c(c1)OC(F)(F)O2)c1ccc(-c2cnc(C3CC3)o2)cc1`, the growth is 19.9% (inactive).
In the case of `COc1ccc(Cn2cc3c(c2-c2ccccc2)CCCc2cnoc2-3)cc1` it was 22.9% (inactive); in that of `Cc1nn(-c2ccccc2)cc1/C=N/Nc1nc(Nc2ccccc2)nc(Nc2ccc(S(N)(=O)=O)cc2)n1`, -69.9% (active); in that of `COc1cc2c3c(n(CCCNC4CCCCC4)c(=O)c2cc1OC)-c1cc2c(cc1C3=O)OCO2`, -78.1% (active).
Regarding `CC(=O)Nc1ccc(NC(=O)Nc2cccc(-c3nc(-c4ccc(NC(=O)c5cccnc5)cc4Cl)no3)c2)cc1C(F)(F)F`, the growth is -61.3% (active).
As for `O=C(Nc1cccc(-c2nc(-c3ccc(NC(=O)c4cccnc4)cc3Cl)no2)c1)Nc1ccc(NC(=O)C2CC2)c(C(F)(F)F)c1`, the figure is -66.8% (active); as for `COC(=O)c1c(C(=O)OC)c2n(CC(=O)Nc3cccc4cccnc34)c3ccccc3n2c1C(=O)c1ccc(C)cc1`, 93.4% (inactive); as for `O=C(C[n+]1ccnc2ccccc21)c1ccc(O)c(O)c1`, 12.5% (inactive).
As to `O=C(COc1ccc(C2SCC(=O)N2c2ccc(F)cc2)cc1)c1ccccc1` (stereo not given), the growth is 81.7% (inactive).
Regarding `CCOc1ccc2nc(NC(=O)Nc3ccccc3C)sc2c1`, the growth was 27.7% (inactive).
In the case of `O=C(COc1ccc(C2SCC(=O)N2c2ccccc2)cc1)c1ccccc1` (stereo not given) it was 88.3% (inactive); in that of `Cc1cc(O)c2c(c1)C(=O)C(c1c(C)cc3c(c1O)C(=O)C=CC3=O)=CC2=O`, 49.9% (inactive).
In the case of `O=S(=O)(Nc1cc(Cl)c(F)c(Cl)c1)c1ccc(-c2cnc(C3CC3)o2)cc1` it was 20.2% (inactive); in that of `CN(C)CCn1c2ccc(N)cc2c2nc3ccccc3nc21`, 9.61% (active); in that of `Cn1c2ccccc2c2c3c(c4c5ccc(Br)cc5oc4c21)C(=O)N(O)C3=O`, 19.2% (inactive).
Consider `COc1ccc(-c2nnc(/N=C3/C(=O)Nc4ccc(Br)cc43)o2)cc1`, for which the growth was 78.8% (inactive).
As for `C#C[C@]1(O)CC[C@H]2[C@@H]3CC=C4c5sc(C6CC6)nc5CC[C@]4(C)[C@H]3CC[C@@]21C`, the figure is 64.7% (inactive).
`CCc1ccc(NC(=O)N[C@@H](Cc2cccc(F)c2)C(=O)N[C@@H]2C(=O)N3CCC[C@H]3C(=O)N3CCCC[C@H]3C(=O)N[C@@H](CO)C(=O)N3C[C@H](C)C[C@H]3C(=O)O[C@H]2C)c(F)c1`: the growth is 14.9% (inactive).
